{"source": "PubChem BioAssay (Tox21)", "note": "Inconclusive results are not listed. Entries that show only a call come without a potency. Calls of active or inactive are those of the source. Calls come from the whole dose curve; as a rule, active = well fitted activation curve with a large enough effect in the signal ratio in the repeat runs (not every such curve was filed as active); inconclusive = weak or mixed curves, or effect the other way; inactive = flat fitted curve, though single readings scatter; the % refers to the signal ratio."}
{"target": "Estrogen receptor beta (Homo sapiens) (UniProt Q92731)", "sequence (Q92731 whole entry, looked up)": "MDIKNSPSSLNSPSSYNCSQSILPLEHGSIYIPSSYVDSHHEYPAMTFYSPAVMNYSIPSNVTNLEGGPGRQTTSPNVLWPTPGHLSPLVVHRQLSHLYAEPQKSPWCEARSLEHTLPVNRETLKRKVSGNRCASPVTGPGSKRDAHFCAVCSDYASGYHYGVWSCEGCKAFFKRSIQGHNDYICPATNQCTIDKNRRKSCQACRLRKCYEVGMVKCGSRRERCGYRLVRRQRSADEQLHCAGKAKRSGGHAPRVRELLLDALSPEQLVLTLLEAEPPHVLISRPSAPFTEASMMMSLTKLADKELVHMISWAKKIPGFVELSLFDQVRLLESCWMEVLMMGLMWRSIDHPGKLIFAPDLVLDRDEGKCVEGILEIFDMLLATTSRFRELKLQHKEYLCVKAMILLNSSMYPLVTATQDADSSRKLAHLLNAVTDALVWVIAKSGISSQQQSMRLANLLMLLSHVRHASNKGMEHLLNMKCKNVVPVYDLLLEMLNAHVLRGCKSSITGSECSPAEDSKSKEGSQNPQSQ", "assay": "qHTS assay to identify small molecule agonists of the estrogen receptor beta (ER-beta) signaling pathway (AID 1259377)", "settings": "ER-beta-UAS-bla HEK293T, beta-lactamase FRET ratio, 16 h; series mostly up to 92.4 µM", "from_the_text": "U.S. Tox21 Program National Center for Advancing Translational Sciences [NCATS] NIH Chemical Genomics Center [NCGC] U.S. Environmental Protection Agency [EPA] National Institutes of Environmental Health Sciences [NIEHS] National Toxicology Program [NTP] U.S. Food and Drug Administration [FDA] Tox21 Assay Overview: Estrogen receptor (ER), a nuclear hormone receptor, plays an important role in development, metabolic homeostasis and reproduction. Two subtypes of ER, ER-alpha and ER-beta, have similar expression patterns with some uniqueness in both types. Endocrine disrupting chemicals (EDCs) and their interactions with steroid hormone receptors like ER causes disruption of normal endocrine function. To identify the compounds that activate ER signaling, an ER beta-UAS-bla GripTite cell line (Life technologies, Madison, WI, USA) containing a beta-lactamase reporter gene under the control of an Upstream Activator Sequence (UAS) was used to screen Tox21 10K compound library.\nTox21 Assay Protocol Summary: ER-beta-UAS-bla HEK293T cells were dispensed at 2,000 cells/5 uL of assay medium containing 2% charcoal stripped FBS per well into black wall/clear-bottom 1536-well plates using a Multidrop Combi (ThermoFisher Scientific, Waltham, MA) dispenser. After the assay plates were incubated at a 37C and 5% CO2 for 6 hr, 23 nL of compounds dissolved in DMSO, positive controls or DMSO only was transferred to the assay plate by a Pintool station (Kalypsys, San Diego, CA). The plates were incubated at 37C and 5% CO2 for 16 hr. Then 1 uL of LiveBLAzerTM B/G FRET substrate was added using a BioRAPTR FRD (Flying Reagent Dispenser, Aurora Discovery, San Diego, CA). After the plates were incubated at room temperature for 2 hours, fluorescence intensity was measured by an Envision plate reader (PerkinElmer, Shelton, CT)."}
{"smiles": "C=CC(=O)OCCCl", "Potency": "inactive"}
{"smiles": "OCCc1ccccn1", "Potency": "inactive"}
{"smiles": "Cc1onc(-c2c(Cl)cccc2Cl)c1C(=O)Cl", "Potency": "inactive"}
{"smiles": "O=Cc1cccc(Br)c1", "Potency": "inactive"}
{"smiles": "CC1(C)[C@@H]2CC[C@@]1(C)[C@H](O)C2", "Potency": "inactive"}
{"smiles": "CCCCN(CCC(=O)OCC)C(C)=O", "Potency": "inactive"}
{"smiles": "CC(COc1ccccc1)NN", "note": "(stereo not given)", "Potency": "inactive"}
{"smiles": "CCOC(=O)C1=NOC(c2ccccc2)(c2ccccc2)C1", "Potency": "inactive"}
{"smiles": "CCCOC(=O)CC", "Potency": "inactive"}
{"smiles": "CC(CC=O)CC(C)(C)C", "note": "(stereo not given)", "Potency": "inactive"}
{"smiles": "CC(C)c1ccc2ncccc2c1", "Potency": "inactive"}
{"smiles": "CCCCCCCCN1CCCC1=O", "Potency": "inactive"}
{"smiles": "CCCCCCCCCC[N+](C)(C)[O-]", "Potency": "inactive"}
{"smiles": "CN1CCC(=C2c3ccccc3CCc3cccnc32)CC1", "Potency": "inactive"}
{"smiles": "CC(C)C1CCC(O)CC1", "note": "(stereo not given)", "Potency": "inactive"}
{"smiles": "CC(=O)O[C@@]12CO[C@@H]1C[C@H](O)[C@@]1(C)C(=O)[C@H](O)C3=C(C)[C@@H](OC(=O)[C@H](O)[C@@H](NC(=O)OC(C)(C)C)c4ccccc4)C[C@@](O)([C@@H](OC(=O)c4ccccc4)[C@H]21)C3(C)C", "Potency": "inactive"}
{"smiles": "NO", "Potency": "inactive"}
{"smiles": "CCC(C(=O)NC(=O)NC(C)=O)c1ccccc1", "note": "(stereo not given)", "Potency": "inactive"}
{"smiles": "NS(=O)(=O)Cc1noc2ccccc12", "Potency": "inactive"}
{"smiles": "CCN[C@H]1C[C@H](C)S(=O)(=O)c2sc(S(N)(=O)=O)cc21", "Potency": "inactive"}
{"smiles": "CC(=O)NC(=O)c1ccccc1O", "Potency": "inactive"}
{"smiles": "C=C(C)C(=O)OCCOCCOCCOCCOC(=O)C(=C)C", "Potency": "inactive"}
{"smiles": "C=CN1CCCCCC1=O", "Potency": "inactive"}
{"smiles": "CCCCOCCOC(=O)COc1cc(Cl)c(Cl)cc1Cl", "Potency": "inactive"}
{"smiles": "O=C(O)c1cn(C2CC2)c2cc(N3CCNCC3)c(F)cc2c1=O", "Potency": "inactive"}
{"smiles": "CCCCOCCOC(=O)CCCCCCCCC(=O)OCCOCCCC", "Potency": "inactive"}
{"smiles": "C=C(C)C(=O)OCC(O)CO", "note": "(stereo not given)", "Potency": "inactive"}
{"smiles": "Cc1ccc(C(=O)c2ccccc2)cc1", "Potency": "inactive"}
{"smiles": "CCN(C=O)CC", "Potency": "inactive"}
{"smiles": "C[N+](C)(CCOc1ccccc1)Cc1cccs1", "Potency": "inactive"}
{"smiles": "CCCO[Si](OCCC)(OCCC)OCCC", "Potency": "inactive"}
{"smiles": "CC1=CC(=O)[C@H]2C[C@@H]1C2(C)C", "Potency": "inactive"}
{"smiles": "O=CN(CCO)CCO", "Potency": "inactive"}
{"smiles": "CC(=O)Nc1ccc(OCC(O)CNC(C)C)cc1", "note": "(stereo not given)", "Potency": "inactive"}
{"smiles": "COCCOC[C@H](CC1(C(=O)NC2CCC(C(=O)O)CC2)CCCC1)C(=O)Oc1ccc2c(c1)CCC2", "note": "(stereo not given in full)", "Potency": "inactive"}
{"smiles": "CC[N+](CC)(CC)CCOc1cccc(OCC[N+](CC)(CC)CC)c1OCC[N+](CC)(CC)CC", "Potency": "inactive"}
{"smiles": "NC(=O)N1c2ccccc2CC(=O)c2ccccc21", "Potency": "inactive"}
{"smiles": "CCN1CCOCC1", "Potency": "inactive"}
{"smiles": "CCOC(=O)COc1cc(-n2ncc(C(F)(F)F)c(C)c2=O)c(F)cc1Cl", "Potency": "inactive"}
{"smiles": "CN(C)CCCCCCN(C)C", "Potency": "inactive"}
